# From the supplement of paper PMC6607015
# Structures can show the parent of a compound that is named as a salt.
# Tested on: A431
# Test: LBPA endosome anti-LBPA integrated intensity (sum per cell), Z-score; higher = more LBPA staining
# Details: compound concentration in added solution (µM; 5 µl added to 20 µl cells): 10; 18 h
# Summary of the method: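 Z-scores normalised in AcuityXpress are given for per-cell integrated LBPA or filipin intensity, measured whole-cell or within LBPA endosomes by MetaXpress segmentation. Cells (HeLa MZ or A431, 3,500 per well in 20 µl) were seeded onto 5 µl of 10 µM compound solution in duplicate 384-well imaging plates and fixed in 4% PFA after 18 h.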
row,SMILES,LBPA endosome anti-LBPA integrated intensity (z-score)
1,C[C@@H]1NC(=O)NC1=O [Methylhydantoin-5-(L)],-0.307
2,C[C@@](Cc1ccc(O)c(O)c1)(NN)C(=O)O [Carbidopa],-0.613
3,C[C@]12C[C@H](O)[C@H]3[C@@H](CCC4=CC(=O)CC[C@@]43C)[C@@H]1CC[C@@H]2C(=O)CO [Corticosterone],-0.334
4,Cc1scc2c1N(C(=O)CN1CCN(C)CC1)c1ccccc1NC2=O [Telenzepine dihydrochloride],-0.645
5,Cc1nnc(SCC2=C(C(=O)O)N3C(=O)[C@@H](NC(=O)Cn4cnnn4)[C@H]3SC2)s1 [Cefazolin sodium salt],-0.481
6,COc1nc(C)nc(Cl)c1NC1=NCCN1 [Moxonidine],-0.127
7,Nc1ccc(S(=O)(=O)c2ccc(N)cc2)cc1 [Dapsone],-0.514
8,CCCCOc1ccc(OCCCN2CCOCC2)cc1 [Pramoxine hydrochloride],-0.284
9,CN(Cc1cnc2nc(N)nc(N)c2n1)c1ccc(C(=O)N[C@@H](CCC(=O)O)C(=O)O)cc1 [Methotrexate],-0.383
10,COc1cc(NS(=O)(=O)c2ccc(N)cc2)ncn1 [Sulfamonomethoxine],-0.448
11,CN1C(C(=O)Nc2ccccn2)=C(O)c2sccc2S1(=O)=O [Tenoxicam],-0.541
12,COC(=O)Nc1nc2cc(C(=O)c3ccc(F)cc3)ccc2[nH]1 [Flubendazol],-0.354
13,CCOC1O[C@H]([C@@H](COCc2ccccc2)OCc2ccccc2)[C@H](OCc2ccccc2)[C@H]1O (stereo partly specified) [Tribenoside],0.543
14,COc1cc([C@@H]2c3cc4c(cc3[C@@H](O[C@@H]3O[C@@H]5CO[C@@H](C)O[C@H]5[C@H](O)[C@H]3O)[C@H]3COC(=O)[C@H]23)OCO4)cc(OC)c1O [Etoposide],-0.699
15,COc1ccc(C(=O)c2ccccc2O)c(O)c1 [Dioxybenzone],-0.417
16,CN(C)[C@@H]1C(O)=C(C(N)=O)C(=O)[C@@]2(O)C(O)=C3C(=O)c4c(O)cccc4[C@@](C)(O)[C@H]3[C@H](O)[C@@H]12 [Oxytetracycline dihydrate],-0.525

row,SMILES,LBPA endosome anti-LBPA integrated intensity (z-score)
1,O=C(CCCCCCC(=O)Nc1ccccc1)NO [Vorinostat],0.0566
2,COC(=O)Nc1nc2cc([S+]([O-])c3ccccc3)ccc2[nH]1 (stereo unspecified) [Oxfendazol],-0.637
3,CN1C(C)(C)CCCC1(C)C [Pempidine tartrate],-0.407
4,CCCCOc1ccc(C(=O)CCN2CCCCC2)cc1 [Dyclonine hydrochloride],0.717
5,CCC(Cc1c(I)cc(I)c(N)c1I)C(=O)O (stereo unspecified) [Iopanoic acid],-0.521
6,CN(C)CCOC(=O)C(c1ccccc1)C1(O)CCCC1 (stereo unspecified) [Cyclopentolate hydrochloride],-0.331
7,COc1ccccc1OCC(O)COC(N)=O (stereo unspecified) [Methocarbamol],-0.567
8,O=c1[nH]cc(F)c(=O)[nH]1 [5-fluorouracil],-0.738
9,CCN(CC)CCNc1ccc(CO)c2sc3ccccc3c(=O)c12 [Hycanthone],5.49
10,O=C(O)c1cc(-c2ccc(F)cc2F)ccc1O [Diflunisal],-0.321
11,CN(N=O)C(=O)N[C@@H](C=O)[C@@H](O)[C@H](O)[C@H](O)CO [Streptozotocin],-0.585
12,Nc1nc2n[nH]nc2c(=O)[nH]1 [Azaguanine-8],-0.399
13,CCCC1C(=O)N2C(N(C)C)=Nc3ccc(C)cc3N2C1=O (stereo unspecified) [Azapropazone],-0.356
14,CC(CN(C)C)CN1c2ccccc2Sc2ccccc21 (stereo unspecified) [Trimeprazine tartrate],3.47
15,Cc1cc(-c2ccccc2)nnc1NCCN1CCOCC1 [Minaprine dihydrochloride],-0.498
